Laboratory results published in the supplement of paper PMC10849652.
The full data set covers some 7,900 targets. This sample favours those with a hit. About 0.6% of all pairs of compound and target were hits.

Experiments:
Assay in all cases: log2 fold change, soluble protein after heating vs DMSO (PISA); higher = thermal stabilisation; K562 cells, 10 uM, 30 min; active = over 0.2 and 3.5 SD of the protein, either way, in both replicates (recomputed)
IRAK-1-4 Inhibitor I = compound: C1COCCN1CCN2C3=CC=CC=C3N=C2NC(=O)C4=CC(=CC=C4)[N+](=O)[O-] [IRAK-1-4 Inhibitor I]
In short: (§1)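 K562 cells at 2×10^6 cells/mL were treated for 30 min with 10 μM compound, and aliquots were heated for 3 min over 48°C-58°C before pooling. Extraction used PBS with 0.5% NP-40 at 4°C, and soluble protein was the supernatant after 21,000xg for 90 min, measured by TMTpro 16plex LC-MS/MS with channel sums equalised. Thermal stability values, relative to control samples and from duplicates, are log2 fold changes.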

ibrutinib = compound: C=CC(=O)N1CCC[C@@H](n2nc(-c3ccc(Oc4ccccc4)cc3)c3c(N)ncnc32)C1 [ibrutinib]
In short: as §1

[1] = compound: CC(=O)c1cnc2ccc(-c3cc(Cl)c(O)c(Cl)c3)nc2c1N[C@H]1CC[C@H](CN(C)C)CC1
In short: as §1

ralimetinib = compound: CC(C)(C)Cn1c(N)nc2ccc(-c3[nH]c(C(C)(C)C)nc3-c3ccc(F)cc3)nc21 [ralimetinib]
In short: as §1

[2] = compound: CC(C)(O)CC(=O)NCCn1ccc2ncnc(Nc3ccc(Oc4cccc(C(F)(F)F)c4)c(Cl)c3)c21
In short: as §1

[3] = compound: CC(C)C1=C2N=C(C=C(N2N=C1)NCC3=CC=CC=C3)NCCCCCCN
In short: as §1

[4] = compound: CC(C)C[C@@H](C=O)NC(=O)[C@H](CC(C)C)NC(=O)[C@H](CC(C)C)NC(=O)OCc1ccccc1
In short: as §1

pinometostat = compound: CC(C)N(C[C@H]1O[C@@H](n2cnc3c(N)ncnc32)[C@H](O)[C@@H]1O)[C@H]1C[C@@H](CCc2nc3cc(C(C)(C)C)ccc3[nH]2)C1 [pinometostat]
In short: as §1

[5] = compound: CC1=C(C(CC(=O)N1)C2=CC=C(C=C2)C(F)(F)F)C(=O)NC3=C(C=C4C(=C3)C=NN4)F
In short: as §1

[6] = compound: CC1=C(C2=C(C=C1)C(=O)C3=CC=CC=C3N2CCCN)C
In short: as §1

Measured: log2 fold change

PSME4 (UniProt Q14997)
Sequence of UniProt Q14997 (Q14997 whole entry, looked up): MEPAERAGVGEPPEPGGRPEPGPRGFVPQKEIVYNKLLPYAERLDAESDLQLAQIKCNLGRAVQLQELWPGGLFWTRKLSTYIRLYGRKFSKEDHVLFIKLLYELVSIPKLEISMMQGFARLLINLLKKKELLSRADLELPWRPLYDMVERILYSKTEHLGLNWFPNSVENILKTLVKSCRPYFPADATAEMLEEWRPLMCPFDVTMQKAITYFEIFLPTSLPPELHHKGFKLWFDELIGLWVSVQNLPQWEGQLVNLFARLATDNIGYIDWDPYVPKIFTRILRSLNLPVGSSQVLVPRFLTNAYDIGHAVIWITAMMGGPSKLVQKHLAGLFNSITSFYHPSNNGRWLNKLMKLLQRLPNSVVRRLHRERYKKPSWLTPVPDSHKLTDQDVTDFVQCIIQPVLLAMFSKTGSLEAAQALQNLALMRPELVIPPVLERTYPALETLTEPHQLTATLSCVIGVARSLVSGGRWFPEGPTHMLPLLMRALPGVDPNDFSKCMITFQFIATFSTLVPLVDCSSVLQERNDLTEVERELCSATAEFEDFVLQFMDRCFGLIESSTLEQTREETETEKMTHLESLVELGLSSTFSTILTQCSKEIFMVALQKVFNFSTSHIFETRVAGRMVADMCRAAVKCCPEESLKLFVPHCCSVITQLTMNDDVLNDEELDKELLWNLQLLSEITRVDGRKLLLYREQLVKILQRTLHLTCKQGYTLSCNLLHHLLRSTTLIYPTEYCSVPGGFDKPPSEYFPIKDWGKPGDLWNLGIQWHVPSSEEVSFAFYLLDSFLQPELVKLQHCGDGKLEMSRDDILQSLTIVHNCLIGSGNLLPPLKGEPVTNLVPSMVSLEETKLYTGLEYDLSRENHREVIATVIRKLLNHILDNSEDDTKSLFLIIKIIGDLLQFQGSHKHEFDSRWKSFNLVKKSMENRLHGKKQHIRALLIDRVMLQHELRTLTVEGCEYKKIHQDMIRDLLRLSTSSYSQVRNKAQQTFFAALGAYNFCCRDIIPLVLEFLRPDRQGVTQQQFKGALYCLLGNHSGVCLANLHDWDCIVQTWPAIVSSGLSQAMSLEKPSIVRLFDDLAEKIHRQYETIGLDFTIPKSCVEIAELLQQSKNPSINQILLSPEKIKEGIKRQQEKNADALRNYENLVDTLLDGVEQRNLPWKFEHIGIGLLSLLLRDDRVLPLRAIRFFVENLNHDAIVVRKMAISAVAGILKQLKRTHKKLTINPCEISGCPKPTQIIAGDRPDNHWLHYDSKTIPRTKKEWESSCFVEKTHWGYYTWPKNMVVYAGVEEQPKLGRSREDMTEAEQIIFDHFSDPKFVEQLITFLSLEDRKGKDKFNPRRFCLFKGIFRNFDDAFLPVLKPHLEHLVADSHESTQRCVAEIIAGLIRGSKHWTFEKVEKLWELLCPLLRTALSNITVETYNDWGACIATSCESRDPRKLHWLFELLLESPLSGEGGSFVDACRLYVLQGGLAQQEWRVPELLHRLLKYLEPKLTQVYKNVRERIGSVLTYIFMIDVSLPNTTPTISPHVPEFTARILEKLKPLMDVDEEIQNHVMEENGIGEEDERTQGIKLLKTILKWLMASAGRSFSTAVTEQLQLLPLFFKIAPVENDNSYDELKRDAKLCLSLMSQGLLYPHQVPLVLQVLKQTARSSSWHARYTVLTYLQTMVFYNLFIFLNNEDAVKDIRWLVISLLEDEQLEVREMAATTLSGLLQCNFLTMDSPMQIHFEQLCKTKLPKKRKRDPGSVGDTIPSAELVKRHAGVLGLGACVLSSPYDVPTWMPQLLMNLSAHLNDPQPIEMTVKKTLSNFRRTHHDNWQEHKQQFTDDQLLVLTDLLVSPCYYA
inactive: IRAK-1-4 Inhibitor I 0.003 | ibrutinib -0.022 | [1] -0.023 | ralimetinib -0.024 | [2] -0.097 | [3] -0.043 | pinometostat 0.068 | [5] 0.023 | [6] 0.105
active: [4] 0.271

PNN (UniProt Q9H307)
Sequence of UniProt Q9H307 (Q9H307 whole entry, looked up): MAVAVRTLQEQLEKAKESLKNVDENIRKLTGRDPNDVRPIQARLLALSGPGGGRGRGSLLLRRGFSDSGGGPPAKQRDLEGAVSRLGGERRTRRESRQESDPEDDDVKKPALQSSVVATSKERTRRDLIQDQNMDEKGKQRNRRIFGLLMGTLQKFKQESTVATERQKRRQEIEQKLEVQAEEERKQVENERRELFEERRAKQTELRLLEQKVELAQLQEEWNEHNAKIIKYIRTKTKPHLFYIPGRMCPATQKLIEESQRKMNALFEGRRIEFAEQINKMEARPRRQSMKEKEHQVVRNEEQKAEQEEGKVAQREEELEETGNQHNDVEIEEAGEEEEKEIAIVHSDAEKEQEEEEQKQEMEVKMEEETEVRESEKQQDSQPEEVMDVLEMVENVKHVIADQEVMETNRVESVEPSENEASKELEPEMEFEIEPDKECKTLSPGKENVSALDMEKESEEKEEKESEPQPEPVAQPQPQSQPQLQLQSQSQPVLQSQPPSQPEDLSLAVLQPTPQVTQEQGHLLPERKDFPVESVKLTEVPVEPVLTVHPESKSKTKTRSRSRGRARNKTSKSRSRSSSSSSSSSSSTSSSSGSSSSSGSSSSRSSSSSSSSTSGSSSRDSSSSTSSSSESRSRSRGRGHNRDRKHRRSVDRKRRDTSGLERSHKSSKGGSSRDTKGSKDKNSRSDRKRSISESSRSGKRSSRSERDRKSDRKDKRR
inactive: IRAK-1-4 Inhibitor I 0.051 | ibrutinib -0.047 | [1] -0.134 | ralimetinib 0.032 | [2] 0.004 | [3] -0.146 | [4] 0.145 | pinometostat 0.124 | [5] 0.056

PRCP (UniProt P42785)
inactive: IRAK-1-4 Inhibitor I 0.04 | ibrutinib 0.012 | [1] 0.014 | ralimetinib -0.01 | [2] -0.072 | [3] -0.077 | [4] -0.025 | pinometostat -0.006 | [5] 0.012 | [6] -0.101

PPP1R14A (UniProt Q96A00)
inactive: IRAK-1-4 Inhibitor I 0.041 | ibrutinib -0.01 | [1] 0.036 | ralimetinib 0.218 | [2] -0.009 | [3] 0.126 | [4] -0.122 | pinometostat -0.065 | [5] 0.01 | [6] -0.073

PIP4K2C (UniProt Q8TBX8)
Sequence of UniProt Q8TBX8 (Q8TBX8 whole entry, looked up): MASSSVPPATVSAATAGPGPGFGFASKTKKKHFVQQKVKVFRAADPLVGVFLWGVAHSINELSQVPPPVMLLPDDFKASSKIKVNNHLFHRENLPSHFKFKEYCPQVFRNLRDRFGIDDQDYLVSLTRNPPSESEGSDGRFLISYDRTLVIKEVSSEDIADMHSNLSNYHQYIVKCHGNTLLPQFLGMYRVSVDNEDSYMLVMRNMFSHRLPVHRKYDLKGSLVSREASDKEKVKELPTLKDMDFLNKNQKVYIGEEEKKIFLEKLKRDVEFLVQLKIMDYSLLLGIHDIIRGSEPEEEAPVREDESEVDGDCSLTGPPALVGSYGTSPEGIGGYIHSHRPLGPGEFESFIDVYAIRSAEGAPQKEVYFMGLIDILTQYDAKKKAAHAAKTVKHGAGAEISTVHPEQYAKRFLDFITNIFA
inactive: IRAK-1-4 Inhibitor I 0.607 | ibrutinib 0.064 | ralimetinib -0.019 | [2] -0.14 | [3] 0.095 | [4] 0.003 | pinometostat -0.006 | [5] -0.106 | [6] 0.018
active: [1] 1.48

PMPCA (UniProt Q10713)
inactive: IRAK-1-4 Inhibitor I 0.016 | ibrutinib -0.008 | [1] -0.029 | ralimetinib 0.057 | [2] -0.155 | [3] 0.097 | [4] -0.003 | pinometostat -0.015 | [5] -0.034 | [6] 0.055

PSMD6 (UniProt Q15008)
active: [4] -0.221
inactive: IRAK-1-4 Inhibitor I -0.037 | ibrutinib -0.036 | [1] 0.081 | ralimetinib 0.087 | [2] 0.05 | [3] 0.038 | pinometostat 0.047 | [5] 0.028 | [6] 0.012

PTPA (UniProt Q15257)
Sequence of UniProt Q15257 (Q15257 whole entry, looked up): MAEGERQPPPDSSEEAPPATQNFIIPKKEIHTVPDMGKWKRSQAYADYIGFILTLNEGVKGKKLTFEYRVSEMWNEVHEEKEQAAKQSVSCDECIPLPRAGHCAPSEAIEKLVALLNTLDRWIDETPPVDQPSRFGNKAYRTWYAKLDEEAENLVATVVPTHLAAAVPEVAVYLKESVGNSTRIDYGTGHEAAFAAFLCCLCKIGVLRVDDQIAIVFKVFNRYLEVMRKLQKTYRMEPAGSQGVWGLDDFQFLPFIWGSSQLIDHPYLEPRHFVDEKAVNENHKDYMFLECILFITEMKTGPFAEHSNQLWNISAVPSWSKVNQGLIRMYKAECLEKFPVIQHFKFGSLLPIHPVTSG
inactive: IRAK-1-4 Inhibitor I 0.016 | ibrutinib -0.027 | [1] -0.003 | ralimetinib -0.02 | [2] -0.022 | [3] -0.01 | [4] -0.028 | pinometostat -0.044 | [5] 0.016 | [6] -0.011

PIP4K2B (UniProt P78356)
active: [1] 0.856
inactive: IRAK-1-4 Inhibitor I 0.254 | ibrutinib 0.01 | ralimetinib 0.005 | [2] -0.149 | [3] 0.033 | [4] -0.034 | pinometostat -0.014 | [5] -0.11 | [6] 0.065

PRKAG1 isoform 3 (UniProt P54619)
inactive: IRAK-1-4 Inhibitor I 0.042 | ibrutinib -0.019 | ralimetinib 0.001 | [2] -0.011 | [3] -0.067 | [4] -0.025 | pinometostat 0.015 | [5] 0.079 | [6] 0.013
active: [1] -0.266

PRKAB1 (UniProt Q9Y478)
inactive: IRAK-1-4 Inhibitor I 0.015 | ibrutinib -0.02 | [1] -0.184 | ralimetinib 0.022 | [2] -0.069 | [3] -0.006 | [4] -0.041 | pinometostat -0.048 | [5] 0.036 | [6] 0.015

PPP4R3B (UniProt Q5MIZ7)
inactive: IRAK-1-4 Inhibitor I 0.027 | ibrutinib -0.024 | [1] -0.018 | ralimetinib -0.014 | [2] 0.095 | [3] -0.069 | [4] -0.023 | pinometostat -0.021 | [5] 0.034 | [6] -0.069

PPP2R5E (UniProt Q16537)
inactive: IRAK-1-4 Inhibitor I -0.01 | ibrutinib -0.001 | [1] -0.033 | ralimetinib -0.029 | [2] -0.046 | [3] -0.144 | [4] 0.019 | pinometostat 0.015 | [5] 0.028 | [6] 0.136

PCBP2 isoform 3 (UniProt Q15366)
inactive: IRAK-1-4 Inhibitor I -0.065 | ibrutinib -0.048 | [1] -0.056 | ralimetinib 0.017 | [2] -0.067 | [3] -0.211 | [4] -0.029 | pinometostat -0.049 | [5] -0.013 | [6] 0.025

PRKAR2B (UniProt P31323)
inactive: IRAK-1-4 Inhibitor I -0.038 | ibrutinib -0.011 | ralimetinib -0.039 | [2] -0.007 | [3] -0.068 | [4] 0.044 | pinometostat 0.108 | [5] -0.075 | [6] 0.022
active: [1] -0.833

PMPCB (UniProt O75439)
inactive: IRAK-1-4 Inhibitor I 0.035 | ibrutinib 0.008 | [1] 0.01 | ralimetinib 0.064 | [2] -0.108 | [3] 0.04 | [4] 0.012 | pinometostat -0.022 | [5] 0 | [6] 0.015

PC (UniProt P11498)
inactive: IRAK-1-4 Inhibitor I -0.024 | ibrutinib 0.04 | [1] -0.151 | ralimetinib -0.02 | [2] -0.038 | [3] 0.183 | [4] -0.037 | pinometostat -0.016 | [5] -0.081 | [6] 0.15

PYGB (UniProt P11216)
active: [1] -0.246
inactive: IRAK-1-4 Inhibitor I -0.029 | ibrutinib 0.037 | ralimetinib -0.025 | [2] 0.025 | [3] 0.01 | [4] 0.005 | pinometostat 0.011 | [5] 0.055 | [6] 0.087

PARL (UniProt Q9H300)
inactive: IRAK-1-4 Inhibitor I 0.019 | ibrutinib 0.007 | [1] 0.003 | ralimetinib -0.022 | [2] -0.003 | [4] 0.005 | pinometostat -0.006 | [5] 0.059 | [6] 0.017
active: [3] -0.233

PSMB4 (UniProt P28070)
inactive: IRAK-1-4 Inhibitor I -0.021 | ibrutinib 0.006 | [1] 0.044 | ralimetinib -0.008 | [2] 0.045 | [3] 0.065 | [4] -0.043 | pinometostat 0.03 | [5] 0.013 | [6] 0.018

PEF1 (UniProt Q9UBV8)
inactive: IRAK-1-4 Inhibitor I 0.003 | ibrutinib -0.002 | [1] -0.03 | ralimetinib -0.057 | [2] -0.092 | [3] -0.094 | [4] -0.085 | pinometostat -0.041 | [5] -0.014 | [6] 0.085

PRPSAP2 (UniProt O60256)
inactive: IRAK-1-4 Inhibitor I 0.02 | ibrutinib 0.008 | [1] 0.074 | ralimetinib -0.013 | [2] 0.003 | [3] 0.035 | [4] -0.017 | pinometostat -0.003 | [5] 0.033 | [6] 0.063

PKN2 (UniProt Q16513)
Sequence of UniProt Q16513 (Q16513 whole entry, looked up): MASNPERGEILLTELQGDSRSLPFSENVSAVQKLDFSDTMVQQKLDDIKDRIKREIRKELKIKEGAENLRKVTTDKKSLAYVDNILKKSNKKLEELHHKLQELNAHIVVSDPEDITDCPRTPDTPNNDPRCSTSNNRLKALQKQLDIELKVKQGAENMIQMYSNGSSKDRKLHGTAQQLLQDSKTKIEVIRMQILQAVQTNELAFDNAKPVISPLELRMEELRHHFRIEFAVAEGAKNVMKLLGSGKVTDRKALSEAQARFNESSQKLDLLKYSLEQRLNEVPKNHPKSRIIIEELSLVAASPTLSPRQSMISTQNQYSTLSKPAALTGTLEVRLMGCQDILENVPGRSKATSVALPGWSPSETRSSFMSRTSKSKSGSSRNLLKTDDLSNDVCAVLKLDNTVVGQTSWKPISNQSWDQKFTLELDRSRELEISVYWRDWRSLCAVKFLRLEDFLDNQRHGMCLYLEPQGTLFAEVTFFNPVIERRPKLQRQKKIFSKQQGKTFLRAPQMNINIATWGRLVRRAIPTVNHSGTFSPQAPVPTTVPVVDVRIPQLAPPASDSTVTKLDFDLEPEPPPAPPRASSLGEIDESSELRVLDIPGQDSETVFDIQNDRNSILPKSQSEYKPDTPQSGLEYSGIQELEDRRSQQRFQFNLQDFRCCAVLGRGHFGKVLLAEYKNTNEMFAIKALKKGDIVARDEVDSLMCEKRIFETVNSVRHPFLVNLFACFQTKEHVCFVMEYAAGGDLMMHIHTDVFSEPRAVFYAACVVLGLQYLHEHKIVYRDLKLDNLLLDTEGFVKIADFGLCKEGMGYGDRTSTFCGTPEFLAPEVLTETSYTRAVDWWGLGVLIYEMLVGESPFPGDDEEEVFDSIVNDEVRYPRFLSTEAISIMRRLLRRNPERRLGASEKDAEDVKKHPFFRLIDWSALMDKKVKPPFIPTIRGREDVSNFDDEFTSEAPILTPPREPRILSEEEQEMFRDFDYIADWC
active: [1] -0.797
inactive: IRAK-1-4 Inhibitor I -0.017 | ibrutinib -0.054 | ralimetinib 0.085 | [2] -0.042 | [3] -0.051 | [4] 0.085 | pinometostat 0.141 | [5] -0.025 | [6] -0.016

PTPN12 (UniProt Q05209)
Sequence of UniProt Q05209 (Q05209 whole entry, looked up): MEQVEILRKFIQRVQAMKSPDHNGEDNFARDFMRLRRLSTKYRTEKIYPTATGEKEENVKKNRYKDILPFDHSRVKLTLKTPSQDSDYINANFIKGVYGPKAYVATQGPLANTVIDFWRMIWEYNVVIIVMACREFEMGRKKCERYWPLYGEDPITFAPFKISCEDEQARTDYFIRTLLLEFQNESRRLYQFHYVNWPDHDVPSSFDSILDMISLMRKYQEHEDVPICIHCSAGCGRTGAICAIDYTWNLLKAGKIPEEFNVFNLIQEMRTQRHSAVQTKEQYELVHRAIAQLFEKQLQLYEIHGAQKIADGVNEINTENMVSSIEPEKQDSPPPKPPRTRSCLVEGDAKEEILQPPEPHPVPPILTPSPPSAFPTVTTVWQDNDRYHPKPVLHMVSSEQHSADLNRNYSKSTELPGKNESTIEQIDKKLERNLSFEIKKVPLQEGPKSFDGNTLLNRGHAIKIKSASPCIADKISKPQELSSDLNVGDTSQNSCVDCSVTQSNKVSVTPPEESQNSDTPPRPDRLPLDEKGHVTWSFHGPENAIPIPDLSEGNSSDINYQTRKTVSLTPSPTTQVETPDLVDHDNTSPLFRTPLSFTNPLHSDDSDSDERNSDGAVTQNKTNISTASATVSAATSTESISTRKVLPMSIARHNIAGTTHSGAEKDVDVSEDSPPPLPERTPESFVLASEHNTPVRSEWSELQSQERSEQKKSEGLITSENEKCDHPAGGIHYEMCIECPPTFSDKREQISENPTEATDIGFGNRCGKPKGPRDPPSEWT
inactive: IRAK-1-4 Inhibitor I -0.011 | ibrutinib -0.008 | ralimetinib 0.004 | [2] 0.039 | [3] -0.101 | [4] 0.057 | pinometostat 0.045 | [5] -0.004 | [6] 0.004
active: [1] 0.264

PRKAB2 (UniProt O43741)
inactive: IRAK-1-4 Inhibitor I 0.003 | ibrutinib 0.054 | [1] -0.115 | ralimetinib 0.223 | [2] -0.117 | [3] -0.028 | [4] -0.175 | pinometostat -0.065 | [5] 0.032 | [6] -0.053

PDS5B (UniProt Q9NTI5)
inactive: IRAK-1-4 Inhibitor I -0.184 | ibrutinib -0.102 | [1] -0.052 | ralimetinib -0.01 | [2] -0.093 | [3] -0.166 | [4] 0.124 | pinometostat 0.093 | [5] -0.078 | [6] 0.02

PNPLA2 (UniProt Q96AD5)
inactive: IRAK-1-4 Inhibitor I -0.006 | ibrutinib 0.166 | [1] -0.116 | ralimetinib -0.009 | [2] 0.044 | [3] -0.184 | [4] 0.121 | pinometostat -0.018 | [5] -0.083 | [6] -0.004

PDPK1 (UniProt O15530)
inactive: IRAK-1-4 Inhibitor I 0.019 | ibrutinib -0.043 | ralimetinib -0.067 | [2] -0.087 | [3] -0.134 | [4] 0.015 | pinometostat 0.001 | [5] 0.035 | [6] 0.027
active: [1] -0.346

POM121 (UniProt Q96HA1)
inactive: IRAK-1-4 Inhibitor I -0.022 | ibrutinib 0.005 | [1] -0.164 | ralimetinib 0.083 | [2] 0.016 | [3] -0.241 | [4] 0.178 | pinometostat 0.065 | [5] -0.042 | [6] -0.057

PRKCB isoform 2 (UniProt P05771)
active: [1] -0.373
inactive: IRAK-1-4 Inhibitor I 0.027 | ibrutinib -0.009 | ralimetinib 0.022 | [2] -0.057 | [3] -0.049 | [4] 0.028 | pinometostat 0.014 | [5] 0.013 | [6] -0.025
